# HT1080-NT tox: qHTS for induction of synthetic lethality in tumor cells producing 2HG: qHTS for the HT-1080-NT fibrosarcoma cell line | HT-1080-NT fibrosarcoma viability, CellTiter-Glo ATP luminescence, 48 h | Potency, µM (titrated, usually from 46.1 µM), without a hit: at the highest dose activity, negative = less viability, actives largely listed as cytotoxic | hit rate 1.6% among 360,000 | AID 686970, 2013;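 also: NT is the 2HG producing partner of a matched IDH1 knockdown line; potency is read from the fitted curve at half-maximal effect; 0% = DMSO-treated cells and -100% = media-only wells without cells; nearly all actives have a fitted effect of over 55% in size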
#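 HT-1080-NT fibrosarcoma cells (2HG-overproducing), 750 cells/well in RPMI with 5% FBS, dosed after 2 h and incubated 48 h at 37C. CellTiter-Glo luminescence normalized to DMSO and no-cell wells; concentration-response curves fitted and classed.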
# DT40 TDP1 CPT: qHTS for Inhibitors of human tyrosyl-DNA phosphodiesterase 1 (TDP1): qHTS in cells in presence of CPT; hit rate 12% among 420,000; Potency, µM (highest dose often 46.2 µM), for the others: at the top dose activity change, negative = growth inhibition, actives largely listed as inhibitors; chicken DT40 Tdp1-/-;hTDP1 cells + 20 nM CPT, ATP luminescence, 48 h; also: potency is read from the fitted curve at half-maximal effect; nearly all actives have a fitted effect of over 55% in size
#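 Chicken DT40 Tdp1-/- cells complemented with human TDP1, 400 cells/well, exposed to compounds plus 20 nM camptothecin for at least 48 h at 37 C; viability read as ATP content by CellTiter-Glo luminescence.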
# HT1080 IDH1KD tx: qHTS for induction of synthetic lethality in tumor cells producing 2HG: qHTS for the HT-1080-IDH1KD cell line. HT-1080 IDH1 knockdown viability, ATP luminescence, 48 h. Potency, µM (series often up to 46.1 µM), without a hit: top-dose activity, negative = toxicity, usual class: cytotoxic. hit rate 2% among 360,000;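 also: potency is read from the fitted curve at half-maximal effect; 0% = DMSO wells and -100% = cell-free medium wells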
#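 In this qHTS, HT-1080 cells depleted of IDH1 are exposed for 48 h at 37 °C to compound titrations. Toxicity is scored from CellTiter-Glo luminescence, with DMSO as full viability and medium alone as none.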
# IL-1B inflam inh: qHTS for Inhibitors of Inflammasome Signaling: IL-1-beta AlphaLISA Primary Screen; THP-1 LPS/ATP IL-1B secretion, AlphaLISA, 16 h; hits give low values; activity change, % at 57.5 µM; hit rate 4.7% among 360,000; in the data active = activity change below about -50%; inconclusive = mostly about -30% to -49%
#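 THP-1 cells pretreated 1 hr with compounds (up to 57.5 uM final), then stimulated with LPS (250 ng/mL final) plus ATP (1.25 mM final); secreted IL-1B measured by AlphaLISA after 16 hr, decreased signal indicating inhibition.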
# DT40 TDP1 no CPT: qHTS for Inhibitors of human tyrosyl-DNA phosphodiesterase 1 (TDP1): qHTS in cells in absence of CPT; DT40 Tdp1-/- hTDP1 cells, no CPT, ATP luminescence, 48 h; Potency, µM (titrated, usually from 46.2 µM), inactives show top-dose activity change, negative = growth inhibition, hits mostly inhibitors; hit rate 15% among 420,000; also: potency is read from the fitted curve at half-maximal effect; nearly all actives have a fitted effect of over 55% in size
#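 Growth kinetics read by CellTiter-Glo luminescence after ≥48 hr at 37 °C. Cells: DT40 Tdp1-/- stably carrying human TDP1, 400 per well, compound exposure in the absence of CPT (DMSO vehicle).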
# * = called active by the depositor; i = inactive; ? = inconclusive; . = no result shown; [ ] = remark or other dose. Only some compounds are listed: those with a hit (about 19% of all), similar ones and a draw of the others. Unless noted, calls follow the shape of the dose curve; as a rule, active = well fitted curve in the direction sought with a large enough effect; inconclusive = small, poorly fitted or top-dose-only effect, or another doubt; inactive = no such curve, though single readings can be large; an effect the other way counts as inactive or inconclusive. Unless noted, % is scaled to controls: 0 for no effect and ±100 for the full control effect.
SMILES,HT1080-NT tox,DT40 TDP1 CPT,HT1080 IDH1KD tx,IL-1B inflam inh,DT40 TDP1 no CPT
CCOC(=O)C1CCCN(c2c(C(=O)c3ccccc3)cnc3ccc(OC)cc23)C1 (configuration not stated),9%,15µM*,17%,15,21µM*
CCOc1ccc(OCC(=O)NCCS(=O)(=O)N2CCN(c3ccc(OC)cc3)CC2)cc1,.,-2%,.,.,-18%
COc1ccc(C(O)(CCC(C)C)C(CN2CCOCC2)c2ccc(Cl)cc2)cc1 (configuration not stated),?,?,?,-81*,15µM*
C/C(=N\NC(=O)c1nnn(-c2nonc2N)c1-c1ccc2c(c1)OCO2)c1ccc(C)cc1,1%,?,-18%,11,-1%
COc1ccc2c3n(nc2c1)CCN=C3c1ccc(C)cc1,0%,16µM*,-14%,5,?
CCN(C(=O)COC(=O)/C=C/c1ccc(Cl)c(Cl)c1)c1c(N)n(Cc2ccccc2)c(=O)[nH]c1=O,6%,3.7µM*,0%,17,2.1µM*
CCOC(=O)Cc1ccc(Nc2nc(NC)nc3ccsc23)cc1,?,21µM*,?,-12,18µM*
COc1ccc(Nc2nc(-c3cccs3)cs2)c(OC)c1,-4%,-16%,-4%,-21,-1%
CCSc1nnc(-c2sc3nnc(-c4ccccc4)c(-c4ccccc4)c3c2N)o1,27%,13µM*,16%,?,23µM*
Cc1ccc(C(C(=O)NC2CCCC2)N(Cc2ccc3c(c2)OCO3)C(=O)Cc2cccs2)cc1 (configuration not stated),-25%,?,?,0,?
COc1ccc(/C=N/Nc2ncnc3sc(C)c(C)c23)cc1,-9%,2.9µM*,-25%,-16,4.1µM*
C/C(=N\NC(=O)c1cc(-c2ccc(C)s2)nc2ccccc12)c1cccnc1,-24%,12µM*,?,-53*,?
CCOc1cc(C2c3c(oc4ccc(F)cc4c3=O)C(=O)N2Cc2ccco2)ccc1O (configuration not stated),.,-4%,.,.,-6%
c1ccc(-c2csc(-n3cnnn3)n2)cc1,-3%,-5%,-6%,11,-26%
COc1ccccc1N1CCN(c2ncc3c(n2)CCN(Cc2ccccc2F)C3)CC1,.,0%,.,.,1%
Cc1ccc(-n2c(=O)c3c(C)c(C)sc3n(CC(=O)c3ccc(Cl)cc3)c2=O)cc1C,.,-14%,.,.,-5%
O=C1c2ccccc2C(c2nnnn2-c2ccc3c(c2)OCCO3)N1CCc1c[nH]c2ccccc12 (configuration not stated),-16%,18µM*,?,27,15µM*
Oc1ccc(C(=S)N2CCN(c3cccc(Cl)c3)CC2)cc1,?,?,?,-93*,?
COc1ccc(Br)cc1CNC(=O)c1ccc(-n2c(C)cc3c2CCC(C)C3)cc1 (configuration not stated),.,23µM*,.,.,18µM*
COc1ccc(Br)cc1C(=O)NC(=S)Nc1ccc(Cl)c(C(=O)O)c1,-15%,-18%,-9%,24,-24%
COc1ccc(C(=O)N2CCNC(=O)C2CC(=O)Nc2cc(Cl)ccc2OC)cc1 (configuration not stated),16%,-2%,13%,-15,-4%
C=CCNC(=O)CSc1n[nH]c(-c2cc(Cl)ccc2OC)n1,-15%,30%,-3%,-26,-19%
Cn1c(=O)c(=O)n(C)c2cc(S(=O)(=O)N3CCCC3C(=O)Nc3ccccc3F)ccc21 (configuration not stated),-2%,6%,-2%,19,-1%
Cc1nc2ccccc2n1C(c1cccnc1)c1nc2ccccc2[nH]1 (configuration not stated),1%,13%,4%,6,-7%
CC(C)Cn1c(N)c(C(=O)COC(=O)c2ccc(O)cc2)c(=O)n(C)c1=O,1%,-20%,5%,16,?
SMILES,HT1080-NT tox,DT40 TDP1 CPT,HT1080 IDH1KD tx,IL-1B inflam inh,DT40 TDP1 no CPT
Cc1ccc(/C=C/C(=O)c2c(C)cc(C)[nH]c2=O)cc1,?,8.9µM*,10µM*,-94*,11µM*
COc1ccc(OC)c(NC(=O)Nc2nnc([C@H]3C[C@H](O)[C@@H](CO)O3)s2)c1,?,-5%,8%,-8,-17%
CC(=O)N(/N=C/c1ccc(C)cc1)c1nc(CCl)cs1,-4%,15µM*,-3%,-19,?
COc1ccccc1CC(=O)Nc1ccc2nc(N3CCC(C)CC3)cc(C)c2c1,.,-21%,.,.,?
CCOC(=O)C1C(=O)C=C(c2ccc(C)cc2)CC1c1ccccc1 (configuration not stated),-22%,?,-16%,-26,?
COc1ccc(C(C)(O)c2nc(-c3ccc(Cl)cc3)cs2)cc1 (configuration not stated),?,?,?,21,?
O=C(Cn1cc(F)c(=O)[nH]c1=O)NCCO,1%,-2%,-1%,-2,22%
Cc1ccc(CNC(=O)C2CCCN(Cc3nc(-c4cccc(C)c4)oc3C)C2)cc1 (configuration not stated),.,18µM*,.,.,?
Cc1cccc(COC[C@H](CC(C)C)N2CCN(C(=O)c3ccc(C(C)(C)C)cc3)CCC2=O)c1,?,?,?,-70*,?
O=C(NN=Cc1ccccc1C(=O)O)c1ccc(NS(=O)(=O)c2cccs2)cc1,14%,6%,2%,-1,13%
COc1ccc(C(=O)N(CC(=O)Nc2sc(C)c(C)c2C(N)=O)C2CCCC2)cc1,-1%,?,-3%,6,?
Cc1cccc(OCC(=O)NCc2ccc3c(c2)CCN3C(=O)c2ccc(Cl)cc2)c1,.,-4%,.,.,-5%
COc1ccc(CN2CCOc3ccc(CN4CCC(Oc5cccnc5)CC4)cc3C2)cc1,.,21µM*,.,.,-29%
C=C(C(=O)O)c1ccc2ccccc2c1,.,14%,.,.,9%
CCN(CC)CCNC(=O)c1c(C)oc2ncn(C)c(=O)c12,.,-23%,.,.,-8%

# Screening results as filed in PubChem.
